From PubChem BioAssay (NCI)
Compounds without any hit were thinned out: in the full panel of roughly 79,000, 15% have a hit. A number with no mark means an inactive call. Calls of active or inactive are those of the source. Cut-off read from the data, not from the text of the source: active = growth inhibition above about 70%; inactive = the rest.

Tests used:
[1] = NCI Yeast Anticancer Drug Screen. Data for the rad50 strain (AID 155);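 note: 0% = growth of vehicle-only cultures of the same strain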; details: S. cerevisiae rad50 strain growth inhibition; at 50.0 µM; stronger effect = higher value
How it was run: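 Yeast carrying a defined DNA repair defect were exposed to test compounds, and growth was compared with vehicle-treated controls to give percent inhibition.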

[2] = NCI Yeast Anticancer Drug Screen. Data for the mec2-1 strain (AID 157); details: S. cerevisiae mec2-1 strain, at 50.0 µM, stronger effect = higher value
How it was run: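 Cells of the genetically defined mec2-1 yeast strain are incubated with test compound. Inhibition of growth is calculated against vehicle-treated controls.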

[3] = NCI Yeast Anticancer Drug Screen. Data for the sgs1 mgt1 strain (AID 161);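 note: 0% = growth of cultures given vehicle only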; details: S. cerevisiae sgs1 mgt1 strain, at 50.0 µM, stronger effect = higher value
How it was run: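 Test agents were incubated with a DNA-repair-mutant yeast strain. Growth was then read and compared against vehicle-treated controls.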

[4] = NCI Yeast Anticancer Drug Screen. Data for the cln2 rad14 strain (AID 165);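 note: 0% = growth equal to vehicle treated cultures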; details: S. cerevisiae cln2 rad14 strain, at 50.0 µM, stronger effect = higher value
How it was run: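 The screen exposed genetically defined yeast (cln2 rad14) to test compounds and scored growth inhibition relative to vehicle-treated controls.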

[5] = NCI Yeast Anticancer Drug Screen. Data for the bub3 strain (AID 167); details: S. cerevisiae bub3 mutant strain, at 50.0 µM, stronger effect = higher value
How it was run: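 Compounds were applied to a genetically altered yeast strain carrying a cell-cycle control defect. Growth inhibition was scored against vehicle-treated controls.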

[6] = NCI Yeast Anticancer Drug Screen. Data for the mlh1 rad18 strain (AID 175); details: S. cerevisiae mlh1 rad18 strain growth inhibition; at 50.0 µM; stronger effect = higher value
How it was run: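 Compound-treated yeast growth, normalised to vehicle controls. Strain bears defined DNA repair mutations.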

Row | Structure (SMILES) | growth inhibition [1] [%] | growth inhibition [2] [%] | growth inhibition [3] [%] | growth inhibition [4] [%] | growth inhibition [5] | growth inhibition [6] [%]
1 | Cn1c(=O)c2c(nc(C(c3ccccc3)c3ccccc3)n2C)n(C)c1=O | -11.3 | -25.5 | -3.55 | -33.5 | 6.25% | -18.6
2 | CN(C)Cc1[nH]c2ccccc2c1C(=O)c1ccccc1 | -4.55 | -8.85 | -12.2 | -18.7 | -25.5% | -25.6
3 | O=c1c(SCc2ccc(Br)cc2)c(SCc2ccc(Br)cc2)cnn1-c1ccccc1 | 22.3 | 4.65 | 13.8 | 34 | 13.4% | 14.8
4 | O=[S@@]1Nc2cc3ccccc3cc2S1 | 23.2 | -3.35 | 17.6 | 17.1 | -14.9% | 39.2
5 | CC(C)(C)CC(C)(C)Nc1ccc(C(N)=O)cc1 | -2.35 | 15.2 | -20.9 | -8.2 | 7.7% | 9.6
6 | CC(=O)Nc1nc(NC(C)=O)c2nc(CCN(C)c3ccc(C(=O)O)cc3)cnc2n1 | -9.05 | -18.4 | -5.6 | -5.25 | -40.5% | 2.15
7 | N#CC1CCCC[N-]1.[NH-]CC[N-]CC[NH-].[Pt+4] (stereo not given) | 57.9 | 17.2 | 53.6 | -10.1 | 4.05% | 43
8 | Cc1ccccc1OCC(C)OC(N)=O (stereo not given) | 6.1 | -11.4 | 2.1 | -16.4 | 7% | 6.15
9 | Nc1[nH]c(=O)ncc1[N+](=O)[O-] | 2.5 | -4.1 | 5.9 | -25.4 | -16.2% | -0.65
10 | O=C1c2ccccc2-c2ccc(N3C(=O)c4c(Br)c(Br)c(Br)c(Br)c4C3=O)cc21 | 10.6 | -2.2 | 12.9 | -36.8 | -4.6% | -17.5
11 | Nc1cc([N+](=O)[O-])ccc1-c1ccc([N+](=O)[O-])cc1 | 3.25 | -2.2 | 8.1 | 10.2 | 15.2% | -8.85
12 | Nc1nc(=O)n(CCCOc2cccc(Cl)c2)cc1-c1ccc(Cl)c(Cl)c1 | 52.6 | 49.4 | 52.2 | 68.8 | 87% (active) | 51.5
13 | CC(=O)N(C(C)=O)N1C(=O)C2C3C=CC(C4CC34)C2C1=O (stereo not given) | 30.2 | 17 | 15.8 | 19.6 | 2.95% | 23.4
14 | CCCCOc1ccc(Nc2c(C(=O)OCC)cnc3cc4c(cc23)OCO4)cc1 | -3.3 | -9 | -0.25 | 8.2 | -3.45% | -9.4
15 | COc1cc([C@@H]2c3cc4c(cc3[C@@H](Nc3ccc(NC(=O)c5cc(NC(=O)c6cc([N+](=O)[O-])cn6C)cn5C)cc3)[C@H]3COC(=O)[C@H]23)OCO4)cc(OC)c1O | 34 | 31.6 | 34 | 9.2 | 16.4% | 6.45
16 | Cc1ccc(-n2cc(-c3ccc(Cl)cc3)c3c2N=CN2NC(c4ccco4)=NC32)cc1 (stereo not given) | 5.1 | 14.8 | -13.6 | -12.4 | 11% | -15.3
17 | O=c1[nH]ncn2nc3ccccc3c12 | 3 | 10.2 | -2.5 | -53.1 | -1.3% | 8.15
18 | N#Cc1nc(/C=C/c2nc(C#N)c(N)o2)oc1N | -34.5 | -28.7 | -5.25 | 9.25 | 8.4% | -0.95
19 | CC(=O)CC(=O)Nc1cccc(O)c1 | -15 | -21.8 | -14.9 | 11.8 | -3.85% | -2.85
20 | O=C1CN(/N=C/c2ccc(-c3ccc(Cl)c(Cl)c3)o2)C(=O)N1 | 28.9 | 14.4 | 29.1 | 3.2 | 10% | 5.5
